The values that follow come from PubChem BioAssay (NCATS).

Records with an inconclusive call do not appear. A number with no mark means an inactive call. The source made the active and inactive calls. Calls come from the whole dose curve; as a rule, active = well fitted cell-killing curve with a large enough effect; inconclusive = small, poorly fitted or top-dose-only effect, or effect the other way; inactive = no such curve, though single readings can be large or run the other way.
Potency is the fitted concentration of half-maximal effect.

This assay in a line: Quantitative High-Throughput drug screen in 47 multiple myeloma cell lines against the NCATS MIPE library collection: ARD_JJKsccE7 cell viability assay (AID 1918929). The following applies: ARD myeloma cell line viability, CellTiter-Glo, 48 h; series mostly up to 45.8 µM; viability: at the top concentration. An excerpt: PI: Beverly A. Mock Ph.D.
Laboratory of Cancer Biology and Genetics,
Center for Cancer Research, National Cancer Institute,
National Institute of Health, Bethesda, Maryland
Drug resistance and disease progression are common in multiple myeloma (MM) patients, underscoring the need for new therapeutic combinations. […] We hypothesized that effective combinations would reduce MYC expression and enhance p16 activity. […] These preclinical data identify potentially useful drug combinations for evaluation in drug-resistant MM and reveal potential mechanisms of combined drug sensitivity.
Described herein is the primary MIPE qHTS used to cherrypick compounds. Validated compounds were then further tested for potential synergistic activiy.
[1] Peat TJ, Gaikwad SM, Dubois W, Gyabaah-Kessie N, Zhang S, Gorjifard S, Phyo Z, Andres M, Hughitt VK, Simpson RM, Miller MA, Girvin AT, Taylor A, Williams D, D'Antonio N, Zhang Y, Rajagopalan A, Flietner E, Wilson K, Zhang X, Shinn P, Klumpp-Thomas C, McKnight C, Itkin Z, Chen L, Kazandijian D, Zhang J, Michalowski AM, Simmons JK, Keats J, Thomas CJ, Mock BA. Drug combinations identified by high-throughput screening promote cell cycle transition and upregulate Smad pathways in myeloma. Cancer Lett. 2023 Aug 1;568:216284. doi: 10.1016/j.canlet.2023.216284. Epub 2023 Jun 24. PMID: 37356470; PMCID: PMC10408729.
SEQUENCE No. (e.g., 1, 2, 3, etc.); […] (e.g., Cells, Incubation, Reagent, etc.); VALUE and DESCRIPTION.
1; Cells; 5 uL; white, solid bottom 1536-well Greiner assay plate.
2; Compounds; 23 nL; Kalypsis pin tool (Wako USA) equipped with a 1536-well pin head to transfer to the assay plates.
3; Incubation; 48 hours; 37C incubation.
4; Reagent;5uL; CellTiter Glo (Promega).
5; Detector; 425V; Luminescence; Viewlux PerkinElmer.
NOTES (numbers refer to Sequence numbers above)
1. The cell-based screening methods employed in this study were like those previously published. Briefly, the corresponding myeloma cell lines were screened in 1,536-well plates with 500 cells, 5-uL per well for inhibition of cell viability (assessed by measuring ATP levels with CellTiterGlo).
2. NCATS MIPE 4.0 library of approved and investigational drugs were added using the Kalypsis pin tool. Wells treated with DMSO only for 100% viability and media only wells for 0% viability were used as controls.
3. The assay plates were covered and incubated for 48 hours in a 37C, 5% CO2 incubator with controlled humidity.
4. After 48 hours, CellTilter-GloTM luminescent substrate mix (Promega) reagent was added to the assay plate and plates we incubated for 5 min at room temperature.
5. Signal was measured as median relative luminescence units on a ViewLux (PerkinElmer) multiplate reader.
[1] Heske CM, Davis MI, Baumgart JT, Wilson K, Gormally MV, Chen L, Zhang X, Ceribelli M, Duveau DY, Guha R, Ferrer M, Arnaldez FI, Ji J, Tran HL, Zhang Y, Mendoza A, Helman LJ, Thomas CJ. Matrix Screen Identifies Synergistic Combination of PARP Inhibitors and Nicotinamide Phosphoribosyltransferase (NAMPT) Inhibitors in Ewing Sarcoma. Clin Cancer Res. 2017 Dec 1;23(23):7301-7311. doi: 10.1158/1078-0432.CCR-17-1121. Epub 2017 Sep 12. PMID: 28899971; PMCID: PMC6636827.
Turning to `COC(=O)[C@@H](N)CCCN=C(N)N[N+](=O)[O-]`, the “viability” value is 127%. With `COc1cc([C@@H]2c3cc4c(cc3[C@@H](O)C3COC(=O)C32)OCO4)cc(OC)c1O` (stereo not given in full), the Potency is 0.0083 µM (active). Same read-out and setting: the same measure for `COC[C@H]1OC(=O)c2coc3c2[C@@]1(C)C1=C(C3=O)[C@@H]2CC[C@H](O)[C@@]2(C)C[C@@H]1OC(C)=O`: 6.62 µM (active); for `COC1=C[C@@H]2[C@@H]3Cc4ccc(OC)c(O)c4[C@]2(CCN3C)CC1=O`: 6.62 µM (active).

For `NC1=NC(=O)N2CC12` (stereo not given), the Potency is 18.7 µM (active). For the compound `CC(=Cc1csc(C)n1)[C@@H]1C[C@H]2O[C@]2(C)CCC[C@H](C)[C@@H](O)[C@@H](C)C(=O)C(C)(C)[C@@H](O)CC(=O)O1`, the “viability” value is 17.1%. For the compound `CN(C)[C@@H]1C(=O)C(C(N)=O)=C(O)[C@@]2(O)C(=O)C3=C(O)c4c(O)cccc4[C@@](C)(O)[C@H]3[C@H](O)[C@@H]12`, the “viability” value was 111%. The same measure, in the same setting: under `O=C(N[C@H]1CN2CCC1CC2)c1ccc(Cl)cc1` stands 109%; under `CCc1c(C(=O)C(N)=O)c2c(OCC(=O)O)cccc2n1Cc1ccccc1`, 135%.

Take `COc1ccc2c(c[n+](C)c3c4cc5c(cc4ccc23)OCO5)c1OC`: the Potency is 7.43 µM (active).

On to `CCC(=O)OC1CCC2C3CCC4=CC(=O)CC[C@@]4(C)C3CC[C@]12C` (stereo not given in full), for which the “viability” value was 118%. Regarding `CC(=Cc1csc(C)n1)[C@@H]1C[C@H]2O[C@@H]2CCC[C@H](C)[C@@H](O)[C@@H](C)C(=O)C(C)(C)[C@@H](O)CC(=O)O1`, the Potency was 0.001 µM (active). Regarding `CN1[C@H]2CC(O)C[C@H]1[C@H]1O[C@H]12` (stereo not given in full), the “viability” value was 141%. As for `CC(C)N[C@@H]1CCn2c(=O)[nH]c3cccc(c32)[C@@H]1O`, the Potency was 6.62 µM (active). Take `CC(=O)Nc1ccc(OC[C@](C)(O)C(=O)Nc2ccc([N+](=O)[O-])c(C(F)(F)F)c2)cc1`: the “viability” value was 120%.

On to `C[C@]12CC[C@H]3[C@@H](CCC4=CC(=O)CC[C@@]43C)[C@H]1CC[C@H]2O`, for which the “viability” value was 96.6%. Still for that read-out and setting: the same measure for `CN(C)NC(=O)CCC(=O)O`: 123%; for `Clc1ccccc1C(c1ccccc1)(c1ccccc1)n1cccn1`: 134%.

On to `CCCC[N+]1(C)[C@H]2CC(OC(=O)[C@H](CO)c3ccccc3)C[C@H]1[C@H]1O[C@H]12` (stereo not given in full), for which the “viability” value was 122%. `O=S(=O)(CC1CS1)c1ccc(Oc2ccccc2)cc1` (stereo not given): the “viability” value was 142%.

Turning to `O=C(O)CNC(=O)c1c(O)c2ccccc2n(Cc2ccccc2)c1=O`, the “viability” value was 143%. For the compound `CC(=O)O[C@@]12CO[C@H]1C[C@H](O)[C@@]1(C)C(=O)[C@H](O)C3=C(C)[C@@H](O)C[C@@](O)([C@@H](OC(=O)c4ccccc4)[C@@H]21)C3(C)C`, the Potency was 2.09 µM (active). `C=CCON=C(C[C@H]1O[C@@H]2O[C@]3(C)CC[C@@H]4[C@H](C)CC[C@@H]([C@H]1C)[C@@]24OO3)[C@H]1O[C@@H]2O[C@]3(C)CC[C@H]4[C@H](C)CC[C@@H]([C@@H]1C)[C@@]24OO3`: the Potency was 0.132 µM (active). `CC(C)[C@]12O[C@@H]1[C@@H]1O[C@]13[C@]1(O[C@H]1C[C@@H]1C4=C(CC[C@@]13C)C(=O)OC4)[C@H]2O`: the “viability” value was 4.51%. For the compound `COc1ccc(N(C(=O)Oc2c(C)cccc2C)c2ccnc(Nc3ccc(N4CCN(C)CC4)cc3)n2)c(OC)c1`, the Potency is 7.43 µM (active). Same read-out and setting: the same measure for `CC[C@H]1C=CC=CC[C@@H](C)[C@H](O)[C@@](C)(O)C(=O)[C@@H](C)[C@H](O)[C@@H](C)C(=O)[C@@H](C)[C@H](O)[C@@H](C)C=CC(=O)O[C@@H]2[C@@H](C)[C@H](CC1)O[C@]1(CC[C@H](C)[C@H](C[C@@H](C)O)O1)[C@H]2C`: 0.001 µM (active). The same measure, in the same setting: under `CCNC(=O)CC1N=C(c2ccc(Cl)cc2)c2cc(OC)ccc2-n2c(C)nnc21` (stereo not given) stands 13.2 µM (active). In the case of `c1cc2c(cc1[C@H]1OC[C@H]3[C@H]1CO[C@H]3c1ccc3c(c1)OCO3)OCO2`, the “viability” value is 92.7%.

Consider `c1ccc2c(CN3CCNCC3)cccc2c1`, for which the “viability” value was 99.1%. Consider `CN1CCN(c2ccc([N+](=O)[O-])c3no[n+]([O-])c23)CC1`, for which the Potency was 23.5 µM (active). Same read-out and setting: under `C[C@@H]1O[C@@H](O[C@@H]2C=C3CC[C@@H]4[C@@H](CC[C@]5(C)[C@H](c6ccc(=O)oc6)CC[C@@]45O)[C@@]3(C)CC2)[C@H](O)[C@H](O)[C@H]1O` stands 0.0093 µM (active); under `N#C[C@H](O[C@@H]1O[C@H](CO[C@@H]2O[C@H](CO)[C@H](O)[C@H](O)[C@H]2O)[C@H](O)[C@H](O)[C@H]1O)c1ccccc1`, 5.9 µM (active); under `CC[C@@]1(O)C(=O)OCc2c1cc1n(c2=O)Cc2cc3ccccc3nc2-1`, 0.372 µM (active). Regarding `C#CC1(O)CCC2C3CCC4=CC(=O)CCC4(C)C3CCC21C` (stereo not given), the “viability” value is 113%. On to `CC[C@@H]1[C@@H](C)O[C@@](O)([C@@H](C)[C@H](O)[C@H](C)[C@H]2OC(=O)C=CC=C[C@@H](C)[C@@H]([C@@H](C)[C@@H](O)[C@H](C)[C@@]3(O)C[C@H](O[C@H]4C[C@H](O)[C@H](O)[C@H](C)O4)[C@H](CC)[C@@H](C)O3)OC(=O)C=CC=C[C@@H]2C)C[C@H]1O[C@H]1C[C@H](O)[C@H](O)[C@H](C)O1`, for which the Potency was 0.372 µM (active).

In the case of `CC=C(C)C(=O)N[C@@H](c1ccccc1)[C@@H](O)C(=O)O[C@H]1C[C@@]2(O)[C@@H](OC(=O)c3ccccc3)[C@@H]3[C@]4(OC(C)=O)CO[C@@H]4C[C@H](O)[C@@]3(C)C(=O)[C@H](OC(C)=O)C(=C1C)C2(C)C`, the Potency is 0.001 µM (active). As for `CSCC[C@@H](NC(=O)[C@@H](Cc1ccccc1)NC(=O)CNC(=O)CNC(=O)[C@@H](N)Cc1ccc(O)cc1)C(=O)O`, the “viability” value is 146%.

`CCOP(=O)(OCC)C(C)NC(=O)N(CCCl)N=O` (stereo not given): the “viability” value is 145%. With `C[C@]12CCC(=O)C(O)=C1CC[C@@H]1[C@H]3CCC(=O)[C@@]3(C)CC[C@@H]12`, the “viability” value is 113%. Same read-out and setting: under `COc1ccc(CC2NCCc3cc(OC)c(OC)cc32)cc1OC` (stereo not given) stands 76.1%.
